Measured values published in PubChem BioAssay AID2685 (National Center for Advancing Translational Sciences (NCATS), 2010).
Among all 320,000 compounds or so, about 2,100 (0.66%) were called active. Not shown: some 53% with an inconclusive outcome. The call rests on the fitted dose curve; in most records, active means well fitted inhibition curve with a large enough effect in the signal ratio, with a control signal flat (not every such curve was filed as active); inconclusive means small, poorly fitted or top-dose-only effect, or effect the other way, or a change in a side signal; inactive means flat fitted curve, though single readings scatter; the % refers to the signal ratio. Many of the other results were omitted from the sample, so actives are more common in it than they were.

Test: qHTS Assay for Lipid Storage Modulators in Drosophila S3 Cells;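 on cell number change: cells counted by Cell Tracker Red CMTPX staining in the red channel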
Conditions: BODIPY lipid droplet fluorescence, 18-24 h, cells fed with added oleic acid; cell number change: measured here: cell count max response; series mostly up to 46.1 µM
Summary of the method: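 Drosophila S3 cells got compounds at several concentrations plus oleic acid (400 uM solution). Laser-scanning cytometry with 488 nm excitation read lipid droplets at 500-530 nm and cells at 575-640 nm. Percent activity was relative to 20 uM Triacsin C.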
Potency means the concentration at half of the fitted maximal effect.

Structure (SMILES) | Potency | cell number change [%]
COCCN1C(=O)N[C@@H](c2ccco2)C(C(C)=O)=C1C | inactive | 3.8
COc1ccc(NC(=O)N2CCCC(C(=O)Nc3ccccc3OC)C2)cc1 (configuration not stated) | inactive | 0.427
CSc1ccccc1NC(=O)CN(Cc1ccccc1)S(C)(=O)=O | inactive | –
CCOC(=O)c1[nH]c(C)c(C(=O)NCCCN2CCOCC2)c1C | inactive | 18.3
CC(=O)NC12CC3CC(C1)CC(C(=O)Nc1nc4ccc(S(C)(=O)=O)cc4s1)(C3)C2 | inactive | -1.02
C/C(=C/Cc1c(O)cc2oc(C)cc(=O)c2c1O)COC1OC(CO)C(O)C(O)C1O (configuration not stated) | inactive | 6.97
O=C(CCl)N1c2ccccc2SCC1c1ccccc1 (configuration not stated) | 1.03 µM (active) | -4.27
CCC(C(=O)NCc1ccco1)N(C(=O)CNS(=O)(=O)c1ccccc1)c1ccc(F)cc1 (configuration not stated) | inactive | -3.04
COc1cccc(NC(=O)CN2C(=O)NC(C)(CCC(C)C)C2=O)c1 (configuration not stated) | inactive | 17.1
CC(=O)Nc1ccc(S(=O)(=O)Nc2nc3ccccc3s2)cc1 | 23.1 µM (active) | -10.9
COc1ccccc1CNC(=O)C1CCN(S(=O)(=O)c2ccc(N3CCCC3=O)cc2)CC1 | inactive | 16.5
Cc1cc(C)cc(NC(=O)/C=C/c2ccc([N+](=O)[O-])s2)c1 | inactive | -13.6
O=C(CNC(=O)c1ccc(Br)o1)Nc1ncccc1O | inactive | –
O=[N+]([O-])c1cccc(OCCN2CCC(Cc3ccccc3)CC2)c1 | inactive | 10.2
O=C(C1=C(O)C(=O)N(CC2CCCO2)C1c1cccc(Cl)c1)c1ccco1 (configuration not stated) | 0.82 µM (active) | -5.86
Cc1cccc(NC(=O)CCC(=O)N2CCOCC2)n1 | inactive | -0.208
CC(C)c1ccc(/C=N/NC(=O)C2CCCC2)cc1 | 3.26 µM (active) | -28.7
Cc1nc2ccccc2c(=O)n1/N=C/c1ccccc1O | inactive | 14.5
CC1CCCCC1NC(=O)c1ccc(S(=O)(=O)N2CCCC2)cc1 (configuration not stated) | inactive | 25.1
Cc1ccc(S(=O)(=O)N(C)C)cc1NS(=O)(=O)c1ccc(Cl)s1 | 6.51 µM (active) | 0.163
CCCNC(=O)c1oc2ccc3c(c2c1C)C(O)CC(C)(C)O3 (configuration not stated) | inactive | 11.7
COc1ccc(/C=C2\SC(=S)N(CCC(=O)Nc3cccc(O)c3)C2=O)cc1OC | inactive | -7.94
CC(Sc1ccccc1)C(=O)N1CCN(S(=O)(=O)c2ccccc2F)CC1 (configuration not stated) | inactive | -14.5
O=C(CN1CCN(S(=O)(=O)c2ccccc2)CC1)Nc1ccccc1C(=O)c1ccccc1 | inactive | 4.18
Cc1noc(C)c1CCC(=O)NC1CCCN(Cc2ccc(CC(C)C)cc2)C1 (configuration not stated) | inactive | –

Structure (SMILES) | Potency | cell number change [%]
CCc1ccc(N2CC(C(=O)Nc3nccs3)CC2=O)cc1 (configuration not stated) | inactive | -0.507
CCOC(=O)Cn1nnc(-c2ccc(OCC(C)C)cc2)n1 | inactive | -1.1
COc1ccc(-c2csc3ncn(-c4ccccc4)c(=O)c23)cc1OC | inactive | -7.4
O=C(/C=C/c1cccc([N+](=O)[O-])c1)c1ccco1 | 4.11 µM (active) | -29.8
O=C(N/N=C/c1ccccc1)c1ccc(NC(=O)c2ccc(F)cc2)cc1 | inactive | 8.73
CC1CN(C(=O)CCN2C(=O)c3ccccc3C2=O)CC(C)O1 (configuration not stated) | inactive | 7.71
COC(=O)[C@@]12CCCCN1[C@H](c1ccc(-c3ccc(OC)cc3)cc1)[C@@H]1C(=O)N(C)C(=O)[C@@H]12 | inactive | –
Cc1ccc(NC(=O)CSCC(=O)N2CCN(Cc3ccc4c(c3)OCO4)CC2)cc1 | inactive | 21.6
O=C(NC(Cc1ccccc1)C(=O)O)/C(=C/c1cccc(Br)c1)NC(=O)c1ccco1 (configuration not stated) | 1.84 µM (active) | –
CNC(=S)N/N=C/c1c(C(=O)OC)cnn1-c1ccc(F)cc1F | inactive | 9.07
CCCSc1nnc(CNS(=O)(=O)c2ccc(C)cc2)n1C | inactive | -0.463
CC1=C(C)CC(C(=O)NCC(=O)c2ccccc2)C(C(=O)O)C1 (configuration not stated) | inactive | –
O=C(NCCN1C(=O)S/C(=C/c2cccnc2)C1=O)c1cccs1 | 2.31 µM (active) | -5.78
CCc1nc2scc(-c3cccs3)c2c(=O)o1 | inactive | 9.87
Cc1ccc(Nc2nc(C(=O)N3CCC(C(=O)NCCN4CCOCC4)CC3)cs2)cc1 | inactive | –
O=C(Nc1cccc([N+](=O)[O-])c1)c1ccccc1 | inactive | -11.6
COc1ccc(N2C(=O)CC(Sc3nc(C)cc(C)n3)C2=O)cc1OC (configuration not stated) | inactive | 22
CCN(c1cccc(C)c1)S(=O)(=O)c1cc(CN2C(=O)c3cccnc3C2=O)ccc1OC | 8.2 µM (active) | 7.63
COc1ccc(-n2ncc3c(NCc4cccnc4)ncnc32)cc1 | inactive | -6.4
Cc1cc(C)cc(C(=O)Oc2cc(C)[nH]c(=O)c2[N+](=O)[O-])c1 | inactive | -7.31
CN1CCN(NC(=O)Nc2ccc(Br)cc2)CC1 | inactive | –
O=C(Nc1ccc(CN2CCOCC2)cc1)c1ccc(-c2cccc([N+](=O)[O-])c2)o1 | 8.2 µM (active) | -29.5
CN(C)CC(C)(C)CNS(=O)(=O)c1ccc(Cl)c(Cl)c1 | 23.1 µM (active) | -9.4
CCc1cccc(NS(=O)(=O)c2ccc(-n3cccn3)cc2)c1 | inactive | 18.7
CCc1ccc(NC(=O)c2sc3nc4n(c(=O)c3c2C)CCC4)cc1 | 2.31 µM (active) | -24

Structure (SMILES) | Potency | cell number change [%]
COc1cccc(-c2nc(=S)c3c(o2)CCCC3)c1 | inactive | 9.57
O=C(Nc1ccc(OC(F)F)cc1)c1ccccn1 | inactive | 7.91
Cc1nc(NS(=O)(=O)c2ccccc2)sc1NC(=O)Nc1ccc(Cl)cc1 | inactive | 3.01
Cc1cc[n+](CC(=O)N2CCCc3ccccc32)cc1 | inactive | -2.96
c1ccc(-c2cncnc2)cc1 | inactive | -19.5
O=C(NCCc1nc2ccccc2[nH]1)/C(=C/c1ccco1)NC(=O)c1ccc(Br)o1 | inactive | -2.37
CCc1nn(C(CC)C(=O)NCc2cccs2)c(=O)c2cc3occc3n12 (configuration not stated) | inactive | -4.96
C/C(=N\NC(=O)NC1CCCCC1)c1ccc(Cl)s1 | inactive | -11.8
O=C(COC(=O)c1ccccn1)Nc1ccccc1Cl | inactive | -8.3
COc1cccc(/C=C2\SC(=S)N(c3cccnc3)C2=O)c1OC | inactive | 12.9
COc1ccc(CCC(=O)Nc2cccc(S(=O)(=O)N(C)C)c2)cc1OC | inactive | 15.7
C/C(=N\NC(=O)c1ccc(C)cc1)c1c(C)[nH]n(-c2ccccc2)c1=O | 9.2 µM (active) | -9.89
CCn1c(CNc2ccc(C)cc2)nnc1SCC(=O)NCc1ccccc1 | inactive | -12.4
Cc1cc(-n2c(C)cc(C(=O)COc3cc(F)ccc3[N+](=O)[O-])c2C)no1 | 8.2 µM (active) | 1.91
COC(=O)N1[C@H](Cc2ccccc2)C=C[C@]1(C)C(=O)O | inactive | -7.24
Cc1cc(C)n(CC(O)CN2C(=O)NC(C)(C)C2=O)n1 (configuration not stated) | inactive | 7.08
CCCCCCNC(=O)c1cc(-c2ccco2)nc2ccccc12 | inactive | -17.2
CN(C)S(=O)(=O)c1cc(NC(=O)c2ccc(-n3ccnc3)c([N+](=O)[O-])c2)ccc1Cl | 20.6 µM (active) | 5.46
COc1ccc(CNC(=O)C2CCCN(S(=O)(=O)c3cnc[nH]3)C2)cc1 (configuration not stated) | 8.2 µM (active) | -8.84
C/C(=N\O)c1c(O)cc(-c2ccccc2)n(-c2ccccc2)c1=O | inactive | 13.2
N#Cc1cccc(NC(=O)COc2ccc(-n3ccnc3)cc2)c1 | inactive | -13.2
O=C(Nc1cccc(Cl)c1)Nc1ccon1 | inactive | -26.2
COc1ccc(C(=O)N2CCCC(C(N)=O)C2)cc1S(=O)(=O)N1CCOCC1 (configuration not stated) | inactive | 10.1
Cc1nnc(NC(=O)c2sc3nc(-c4cccs4)cc(C(F)(F)F)c3c2N)s1 | 9.2 µM (active) | 18.6
Cc1ccc(S(=O)(=O)N2CCN(S(=O)(=O)N3CCC(C)CC3)CC2)c(C)c1 | inactive | 12.8

Structure (SMILES) | Potency | cell number change [%]
COc1ccc(C=O)cc1Cn1ccnc1C | inactive | -21.5
COc1ccc(CCNC(=O)C2CC3Cn4c(nc5ccccc54)C3N2C)cc1 (configuration not stated) | inactive | -10.7
CC1CN(C(=O)COC(=O)c2ccc(NC(=O)CC#N)cc2)CC(C)O1 (configuration not stated) | inactive | -23.4
Oc1ccc(N=Nc2ccc3ccccc3c2)cc1 | inactive | -16.8
CCCCCNC(=O)c1cccnc1SCC(=O)Nc1ccccc1OC | inactive | -0.809
CC(=O)N/C(=C/c1ccccc1)C(=O)NCCO | inactive | 7.72
COc1ccccc1CNC(=O)CCCc1nnc2n(C)c(=O)c3sccc3n12 | 1.3 µM (active) | 11.8
Cc1ccc(-c2nnc(SCC(=O)Nc3ccc(N4CCOCC4)cc3)o2)cc1 | inactive | -5.45
CCC(C)(C)n1nnnc1C(c1cccc(C#N)c1)N1CCN(c2cccc(C)c2C)CC1 (configuration not stated) | inactive | 0.845
Cc1cc(SCC(=O)Nc2ncc(Cl)cc2Cl)nc2ccccc12 | inactive | 19.1
O=C(CS(=O)(=O)Cc1ccccc1)NCc1ccco1 | inactive | -5.74
CCc1c(C)sc(NC(=O)c2cc(C(C)C)on2)c1C#N | inactive | 4.86
Cc1ccc2[nH]c(O)c(N=NC(N)=S)c2c1 | inactive | 9.04
CN(C)CCCNCCCNC(=O)c1ccncc1 | inactive | 10.5
CCOc1ccccc1N=NC1C(=O)N(C(N)=S)N=C1C (configuration not stated) | inactive | -0.35
CCOC(=O)c1c(-n2cccc2)sc2c1CCCC2=O | inactive | -2.93
CC1CN(Cc2cc(=O)oc3cc(O)c(Cl)cc23)CC(C)O1 (configuration not stated) | 1.64 µM (active) | -11.3
O=C(CSc1nc2ccccc2[nH]1)N1c2ccccc2Sc2ccccc21 | 16.4 µM (active) | -14
COc1ccc2sc(-c3ccccc3OC)c(C#CCCO)c2c1 | inactive | -1.81
CCOC(=O)C(C)(C)N(Cc1ccccc1C)S(=O)(=O)c1ccc(Cl)c([N+](=O)[O-])c1 | inactive | -1.56
COc1ccc(-c2csc3nc(C(C)(C)C)oc(=O)c23)cc1OC | inactive | 0.241
O=C(O)c1cnn(-c2ccccc2)c1-c1ccncc1 | inactive | –
CCCS(=O)(=O)Nc1cccc(-c2ccc3nnc(C)n3n2)c1 | inactive | 7.15
